40 molecules from PubChem BioAssay (NCATS) can be followed below.

Records with an inconclusive call do not appear. A number with no mark means an inactive call. Calls of active or inactive are those of the source. Calls come from the whole dose curve; as a rule, active = well fitted cell-killing curve with a large enough effect; inconclusive = small, poorly fitted or top-dose-only effect, or effect the other way; inactive = no such curve, though single readings can be large or run the other way.
Potency is the fitted concentration of half-maximal effect.

This assay in a line: Viability qHTS for spleen associated tyrosine kinase inhibitor (SYKi) drug resistant MV4-11 cells (AID 1963824). Note: nearly all actives have a fitted effect of over 35% in size. Particulars: SYKi-resistant MV4-11 viability, CellTiter-Glo, 72 h; series mostly up to 45 µM. Put shortly: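 SYK-inhibitor-resistant MV4-11 AML cells were seeded at 500 per well onto compound and cultured 72 hours (37 °C, 5% CO2). CellTiter-Glo was then added, and after 10 min at room temperature, luminescence gave viability.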
(In general: qHTS replaces the single test concentration by a dilution series.)
On to `O=C1CCCC2=C1C1(CCCC1)N=C(Nc1nc3ccccc3o1)N2`, for which the Potency is 3.66 µM (active).
The same measure, in the same setting: the same measure for `Cn1cnc(-c2nccc3c(=O)[nH]c(OCCCC(F)(F)F)nc23)c1`: 9.2 µM (active).
Same read-out and setting: the same measure for `CC[C@H]1OC(=O)[C@H](C)[C@@H](O[C@H]2C[C@@](C)(OC)[C@@H](O)[C@H](C)O2)[C@H](C)[C@@H](O[C@@H]2O[C@H](C)C[C@H](N(C)C)[C@H]2O)[C@@](C)(O)C[C@@H](C)[C@@H]2N[C@@H](COCCOC)OC([C@H]2C)[C@]1(C)O`: “inactive”; for `N#C/C(=C(\N)Sc1ccc(N)cc1)c1ccccc1C(F)(F)F`: 7.31 µM (active); for `CCc1nn(CCO)c(CC)c1Oc1cc(C#N)cc(C#N)c1`: “inactive”.
Regarding `COC(=O)N[C@H](C(=O)N1[C@@H]2CC[C@@H](C2)[C@H]1c1nc2ccc(-c3ccc4c(c3)C(F)(F)c3cc(-c5cnc([C@@H]6CCC7(CC7)N6C(=O)[C@@H](NC(=O)OC)C(C)C)[nH]5)ccc3-4)cc2[nH]1)C(C)C`, the Potency is 3.99 µM (active).
Still for that read-out and setting: in the case of `C/C=C(\C)C(=O)OC1C(C)C2(O)C3C=C(C)C(=O)C3CC(CO)=CC2C2C(C)(C)C12OC(C)=O` (stereo not given) it was “inactive”.
`C[C@@H]1O[C@@H](O[C@H]2[C@H](O)[C@@H](O[C@@H]3O[C@H](CO)[C@@H](O)[C@H](O[C@@H]4O[C@H](CO)[C@@H](O)[C@H](O)[C@H]4O)[C@H]3O)[C@H](O[C@H]3CC[C@@]4(C)C(=CC[C@@H]5C4CC[C@@]4(C)C5C[C@@H]5OC6(CC[C@@](C)(CO[C@@H]7O[C@H](CO)[C@@H](O)[C@H](O)[C@H]7O)O6)[C@@H](C)[C@@H]54)C3)O[C@@H]2CO)[C@H](O)[C@H](O)[C@H]1O` (stereo not given in full): the viability, % of control is 94.3% [at 9.25 µM].
On to `COc1ncc(Nc2ncc([C@@H](C)N3CCN(S(C)(=O)=O)CC3)cc2-c2nc(C)nc(N)n2)cc1F`, for which the Potency result is “inactive”.
Same read-out and setting: the same measure for `N#Cc1cccnc1N1CCN(C(=O)c2cccc(Cc3n[nH]c(=O)c4ccccc34)c2)CC1`: 0.186 µM (active); for `COc1cc2c(cc1OC)[C@@H]1[C@H](O)[C@@H](OC)C=C3CCN(C2)[C@H]31`: 1.8 µM (active).
On the same count and under the same terms, in the case of `O=C1NC(=O)/C(=C\c2ccc3c(c2)OC(F)(F)O3)S1` it was 14.6 µM (active); in that of `Nc1cccc(CNC(=O)c2ccc(Oc3ccc(OCc4cccc(F)c4)cc3)nc2)c1`, 16.4 µM (active).
`C/C=C(/COC(=O)/C(C)=C/C)C(=O)OC/C=C/c1ccc(OC)cc1`: the Potency was 12.8 µM (active).
Still for that read-out and setting: in the case of `COc1cc2nc(N3CCN(C)CC3)nc(NC3CCN(Cc4ccccc4)CC3)c2cc1OC` it was 3.26 µM (active); in that of `CC1=CC(=O)CC(C)(C)[C@H]1/C=C/C(CO)O[C@@H]1O[C@H](CO)[C@@H](O)[C@H](O)[C@H]1O` (stereo not given in full), “inactive”.
Same read-out and setting: in the case of `CC(C)(c1ccc(O)cc1)c1ccc(O)cc1` it was 27.9 µM (active); in that of `CCNC(=O)Nc1ccc(Oc2ncnc(N)c2/C=N/OC)cc1Cl`, 18.6 µM (active).
Consider `COC(=O)C1=COC(O[C@@H]2O[C@H](CO)[C@@H](O)[C@H](O)[C@H]2O)[C@H]2[C@@H]1[C@H](OC(=O)CCc1ccc(O)cc1)C[C@]2(C)O` (stereo not given in full), for which the Potency result was “inactive”.
Same read-out and setting: in the case of `O=C1[C@H](O[C@@H]2O[C@H](CO)[C@@H](O)[C@H](O)[C@H]2O)Oc2ccccc2N1O` it was “inactive”; in that of `O=c1[nH]c2cccc(N3CCN(Cc4ccc(-c5ccccc5)cc4)CC3)c2o1`, 20.6 µM (active); in that of `C/C=C/C1=CC2=C(CO1)C(=O)C(C)(O)C(OC(=O)c1c(C)cc(OC)cc1O)C2` (stereo not given), 4.04 µM (active).
The same measure, in the same setting: in the case of `Cc1ccc(F)cc1S(=O)(=O)N[C@@H]1CCN(Cc2ccc(OC(C)C)cc2)C1` it was 18.4 µM (active); in that of `O=C(/C=C/c1cccnc1)c1ccncc1`, 6.51 µM (active).
As for `COc1ccc(-c2ccc3c(N4CCOCC4C)nc(N4CCOCC4C)nc3n2)cc1CO` (stereo not given), the Potency was 0.103 µM (active).
On the same count and under the same terms, in the case of `CC1OC(OC2C(O)COC(O[C@@H]3[C@@H](O)[C@@H](O)[C@H](OC4C(OC(=O)[C@]56CCC(C)(C)CC5C5=CCC7[C@@]8(C)C[C@H](O)[C@H](OC9OC(CO)C(O)C(O)C9O)[C@@](C)(CO)C8[C@H](O)C[C@@]7(C)[C@]5(C)CC6)OCC(O)C4O)O[C@H]3C)C2O)C(O)C(O)C1O` (stereo not given in full) it was 1.23 µM (active).
Still for that read-out and setting: the same measure for `O=C1OC2(c3ccc(O)cc3Oc3cc(O)ccc32)c2ccccc21`: “inactive”.
Same read-out and setting: in the case of `COc1ccc(S(=O)(=O)N2c3ccc(Cl)cc3[C@@](O)(c3ccccc3Cl)[C@H]2C(=O)N2CCC[C@@H]2C(N)=O)cc1OC` it was 16.8 µM (active).
Turning to `CC1CC2OCC3(O)CCC(O)C(C14CC(c1ccoc1)OC4=O)C23CO` (stereo not given), the Potency entry is “inactive”.
Same read-out and setting: in the case of `C=CC(=O)Nc1cccc(Nc2nc(Nc3ccccc3)ncc2C)c1` it was 0.651 µM (active); in that of `CCC(O)(C(=O)OCc1ccccc1NC(=O)CCC(=O)O)C(C)O` (stereo not given), “inactive”.
The same measure, in the same setting: the same measure for `COc1cc(Nc2nc3c(s2)CCCC3c2ccc(F)cc2)ccc1-n1cnc(C)c1` (stereo not given): 4.61 µM (active); for `C=C[C@@]1(C)CCC2=C([C@H]1OC(C)=O)[C@H](OC(C)=O)CC1[C@](C)(C(=O)OC)CC[C@H](OC(C)=O)[C@]21C` (stereo not given in full): “inactive”; for `c1cc(NCCc2c[nH]c3ccccc23)cc(Nc2ccncc2)c1`: 0.651 µM (active).
Still for that read-out and setting: the same measure for `O=c1[nH]ccc2c(S(=O)(=O)N3CCCNCC3)cccc12`: “inactive”; for `NC(=O)c1csc(C2OC(CO)C(O)C2O)n1` (stereo not given): 8.2 µM (active).
In the case of `COc1cccc2c1CCC[C@H]2CN(C)CCc1ccc2ccoc2c1`, the Potency was 23.1 µM (active).
The same measure, in the same setting: in the case of `O=C(O)c1cccc(CN2C(=O)/C(=C(\c3ccccc3)c3ccc(Cl)cc3)c3ccccc32)c1` it was 20.6 µM (active); in that of `CCNC1(C(N)=O)CN(c2nc(C)nc3c(-c4ccc(Cl)cc4)c(-c4ccccc4Cl)nn23)C1`, 16.4 µM (active).
On the same count and under the same terms, the same measure for `COc1ccccc1-c1c[nH]c2ncc(-c3cncc(C(=O)N(C)C)c3)cc12`: 1.84 µM (active).
